Consider 13 compounds from PubChem BioAssay (NCATS).

The structures appear in SMILES notation. Inconclusive results are not listed. Unmarked numbers belong to inactive results. Active and inactive are the calls of the source. The call rests on the fitted dose curve; in most records, active means well fitted curve in the direction sought with a large enough effect; inconclusive means small, poorly fitted or top-dose-only effect, or another doubt; inactive means no such curve, though single readings can be large; an effect the other way counts as inactive or inconclusive.
Potency means the concentration at half of the fitted maximal effect.

A short description of one experiment: qHTS of pediatric cancer cell lines to identify multiple opportunities for drug repurposing: Primary screen for U-2 OS cells (AID 1347096). Further: nearly all actives have a fitted effect of over 50% in size.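 On activity change, negative = cytotoxic: plate controls were DMSO wells for no effect and bortezomib positive control wells for full effect.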 The note with it: U-2 OS viability, CellTiter-Glo luminescence, 48 h; series mostly up to 46 µM; activity change, negative = cytotoxic: at the top concentration. A digest of the protocol:
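Viability after 48 h compound treatment at 37C, 500-1,000 cells/well, read as ATP luminescence with CellTiter-Glo. Primary screens used 11-point (MIPE, 0.78 nM-46 µM) or 8-point (NPC, 0.59 nM-46 µM) final concentrations; follow-up screens used 11-point dilutions.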
Background: Quantitative high-throughput screening tests each substance at several concentrations.
For the compound `CCO[C@H]1O[C@@H]2OC3(C)CC[C@H]4[C@H](C)CC[C@@H]([C@H]1C)[C@@]24OO3`, the “activity change, negative = cytotoxic” value was -7.62%. Consider `CC[C@H](O)C(C[C@H](C)N(C)C)(c1ccccc1)c1ccccc1`, for which the “activity change, negative = cytotoxic” value is -12.1% [at 92.7 µM]. On to `C[C@H](N)[C@H](O)c1ccc(O)c(O)c1`, for which the “activity change, negative = cytotoxic” value is 2.14%. Consider `Cc1ccc([N+](=O)[O-])[c]2c1[O][Hg]2`, for which the Potency was 2.66 µM (active). As to `CC[C@]1(O)CC[C@H]2[C@@H]3CCC4=CCCC[C@@H]4[C@H]3CC[C@@]21C`, the “activity change, negative = cytotoxic” value was -15.3%. As to `C[C@H](CN1CCOCC1)C(C(=O)N1CCCC1)(c1ccccc1)c1ccccc1`, the “activity change, negative = cytotoxic” value is -5.5% [at 155 µM]. Turning to `CN(C)C(=S)SSC(=S)N(C)C`, the Potency was 0.266 µM (active).

Another experiment in a line: qHTS of pediatric cancer cell lines to identify multiple opportunities for drug repurposing: Primary screen for Saos-2 cells (AID 1347097). Further: nearly all actives have a fitted effect of over 40% in size. On activity change, negative = cytotoxic: on the % scale 0 is the no-effect control and ±100 the full control effect. The note with it: Saos-2 viability, CellTiter-Glo ATP luminescence, 48 h; series mostly up to 46 µM; activity change, negative = cytotoxic: at the top concentration. A digest of the protocol:
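Phenotypic viability qHTS, 48 h compound exposure, CellTiter-Glo luminescence read-out; multi-concentration dosing so that potency and efficacy derive directly from the primary screen's curves.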
For the compound `CCC(OC(C)=O)C(CC(C)NC)(c1ccccc1)c1ccccc1` (stereo unspecified), the Potency was 43.7 µM (active). Still for that read-out and setting: with `COc1cc(CC(C)N)c(OC)cc1Br` (stereo unspecified) the figure was 35.7 µM (active); with `COc1ccc2c3c1O[C@H]1[C@@H](O)C=C[C@H]4[C@@H](C2)N(C)CC[C@@]341`, 37.8 µM (active). Consider `CC[C@H](O)C(C[C@H](C)N(C)C)(c1ccccc1)c1ccccc1`, for which the “activity change, negative = cytotoxic” value was -27.9% [at 92.7 µM]. Consider `CC[n+]1c(-c2ccccc2)c2cc(N)ccc2c2ccc(N)cc21`, for which the Potency is 13.3 µM (active).

For the compound `Cc1ccc([N+](=O)[O-])[c]2c1[O][Hg]2`, the Potency is 0.106 µM (active). Still for that read-out and setting: to `c1ccc2c(c1)Sc1ccccc1N2CC1CN2CCC1CC2` (stereo unspecified) belongs 26.6 µM (active). Consider `COc1ccc2c(C(=O)c3ccc(Cl)cc3)c(C)n(CC(=O)O)c2c1`, for which the “activity change, negative = cytotoxic” value is -8.93%.

On to `CN(C)C(=S)SSC(=S)N(C)C`, for which the Potency was 0.133 µM (active).
